Results from ChEMBL document CHEMBL1961873, “Compounds: GSK PKIS; Assays: Nanosyn kinase panel” (2012).

Experiments:
[1] = target: Fibroblast growth factor receptor 4 (Homo sapiens) (UniProt P22455); conditions: at 1 µM;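 note: reported figure is the averaged percent inhibition of FGFR4, from the GSK PKIS kinase screening panel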
[2] = target: Tyrosine-protein kinase Fgr (Homo sapiens) (UniProt P09769); conditions: at 0.1 µM
[3] = target: Tyrosine-protein kinase Fgr (Homo sapiens) (UniProt P09769); conditions: at 1 µM
[4] = target: Vascular endothelial growth factor receptor 1 (Homo sapiens) (UniProt P17948); conditions: at 0.1 µM
[5] = target: Vascular endothelial growth factor receptor 1 (Homo sapiens) (UniProt P17948); conditions: at 1 µM
[6] = target: Receptor-type tyrosine-protein kinase FLT3 (Homo sapiens) (UniProt P36888); conditions: at 0.1 µM
[7] = target: Receptor-type tyrosine-protein kinase FLT3 (Homo sapiens) (UniProt P36888); conditions: at 1 µM
[8] = tested on: T1, Receptor-type tyrosine-protein kinase FLT3 (Homo sapiens), P36888 [D835Y]; conditions: at 0.1 µM
T1 sequence (whole entry): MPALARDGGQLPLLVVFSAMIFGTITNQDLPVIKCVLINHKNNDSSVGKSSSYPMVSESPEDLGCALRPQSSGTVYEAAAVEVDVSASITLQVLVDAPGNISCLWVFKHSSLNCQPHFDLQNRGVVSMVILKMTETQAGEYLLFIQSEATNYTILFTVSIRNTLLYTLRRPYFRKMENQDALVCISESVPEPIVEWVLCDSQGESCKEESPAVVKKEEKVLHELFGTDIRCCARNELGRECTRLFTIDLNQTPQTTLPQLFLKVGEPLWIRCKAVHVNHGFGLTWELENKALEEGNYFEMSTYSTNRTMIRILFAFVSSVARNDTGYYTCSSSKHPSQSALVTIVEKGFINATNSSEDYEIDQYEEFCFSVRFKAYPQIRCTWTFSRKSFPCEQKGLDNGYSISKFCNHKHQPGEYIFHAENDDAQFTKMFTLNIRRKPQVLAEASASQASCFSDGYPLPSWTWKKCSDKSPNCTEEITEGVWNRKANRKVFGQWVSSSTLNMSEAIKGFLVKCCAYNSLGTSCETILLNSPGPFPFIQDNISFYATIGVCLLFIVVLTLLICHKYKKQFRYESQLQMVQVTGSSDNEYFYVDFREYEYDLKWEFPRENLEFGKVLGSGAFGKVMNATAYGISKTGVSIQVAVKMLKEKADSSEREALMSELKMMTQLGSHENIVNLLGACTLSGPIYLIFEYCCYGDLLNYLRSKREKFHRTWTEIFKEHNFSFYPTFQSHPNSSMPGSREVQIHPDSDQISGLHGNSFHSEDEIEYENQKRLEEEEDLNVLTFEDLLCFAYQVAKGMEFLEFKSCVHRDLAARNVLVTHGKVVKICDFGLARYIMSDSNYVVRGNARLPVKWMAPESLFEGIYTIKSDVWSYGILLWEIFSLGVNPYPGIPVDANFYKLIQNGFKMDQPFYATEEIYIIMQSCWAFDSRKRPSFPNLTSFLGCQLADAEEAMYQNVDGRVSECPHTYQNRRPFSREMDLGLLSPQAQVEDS

[9] = target: Non-receptor tyrosine-protein kinase TYK2 (Homo sapiens) (UniProt P29597); conditions: at 1 µM;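 note: values are mean percent inhibition of TYK2 kinase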
[10] = target: T2, Tyrosine-protein kinase receptor TYRO3 (Homo sapiens) (UniProt Q06418); conditions: at 0.1 µM
T2 sequence (whole entry): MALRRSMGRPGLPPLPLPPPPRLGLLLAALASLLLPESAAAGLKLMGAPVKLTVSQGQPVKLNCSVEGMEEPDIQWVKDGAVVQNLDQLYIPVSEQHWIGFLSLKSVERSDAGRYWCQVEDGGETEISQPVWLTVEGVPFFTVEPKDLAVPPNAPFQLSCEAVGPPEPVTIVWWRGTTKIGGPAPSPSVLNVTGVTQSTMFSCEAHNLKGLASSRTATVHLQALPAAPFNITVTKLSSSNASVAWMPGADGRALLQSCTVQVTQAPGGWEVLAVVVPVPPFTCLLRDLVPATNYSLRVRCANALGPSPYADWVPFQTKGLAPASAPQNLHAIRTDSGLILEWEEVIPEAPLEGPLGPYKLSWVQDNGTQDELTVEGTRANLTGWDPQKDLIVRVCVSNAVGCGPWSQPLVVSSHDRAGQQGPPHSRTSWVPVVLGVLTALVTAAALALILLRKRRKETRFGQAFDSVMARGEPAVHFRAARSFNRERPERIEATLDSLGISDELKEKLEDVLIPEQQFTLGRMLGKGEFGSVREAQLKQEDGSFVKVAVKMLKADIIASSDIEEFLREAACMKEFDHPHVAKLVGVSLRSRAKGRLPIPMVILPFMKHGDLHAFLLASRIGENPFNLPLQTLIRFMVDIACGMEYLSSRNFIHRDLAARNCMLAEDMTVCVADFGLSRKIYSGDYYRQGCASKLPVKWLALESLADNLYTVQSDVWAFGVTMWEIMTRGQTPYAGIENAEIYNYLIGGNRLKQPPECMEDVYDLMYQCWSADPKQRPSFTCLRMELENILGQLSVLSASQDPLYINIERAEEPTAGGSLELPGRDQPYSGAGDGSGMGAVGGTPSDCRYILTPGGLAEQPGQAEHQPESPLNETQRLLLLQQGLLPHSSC

[11] = target: T2, Tyrosine-protein kinase receptor TYRO3 (Homo sapiens); conditions: at 1 µM
[12] = target: Tyrosine-protein kinase Yes (Homo sapiens) (UniProt P07947); conditions: at 0.1 µM
[13] = target: Tyrosine-protein kinase Yes (Homo sapiens) (UniProt P07947); conditions: at 1 µM
[14] = target: T3, Tyrosine-protein kinase ZAP-70 (Homo sapiens) (UniProt P43403); conditions: at 0.1 µM
T3 sequence (whole entry): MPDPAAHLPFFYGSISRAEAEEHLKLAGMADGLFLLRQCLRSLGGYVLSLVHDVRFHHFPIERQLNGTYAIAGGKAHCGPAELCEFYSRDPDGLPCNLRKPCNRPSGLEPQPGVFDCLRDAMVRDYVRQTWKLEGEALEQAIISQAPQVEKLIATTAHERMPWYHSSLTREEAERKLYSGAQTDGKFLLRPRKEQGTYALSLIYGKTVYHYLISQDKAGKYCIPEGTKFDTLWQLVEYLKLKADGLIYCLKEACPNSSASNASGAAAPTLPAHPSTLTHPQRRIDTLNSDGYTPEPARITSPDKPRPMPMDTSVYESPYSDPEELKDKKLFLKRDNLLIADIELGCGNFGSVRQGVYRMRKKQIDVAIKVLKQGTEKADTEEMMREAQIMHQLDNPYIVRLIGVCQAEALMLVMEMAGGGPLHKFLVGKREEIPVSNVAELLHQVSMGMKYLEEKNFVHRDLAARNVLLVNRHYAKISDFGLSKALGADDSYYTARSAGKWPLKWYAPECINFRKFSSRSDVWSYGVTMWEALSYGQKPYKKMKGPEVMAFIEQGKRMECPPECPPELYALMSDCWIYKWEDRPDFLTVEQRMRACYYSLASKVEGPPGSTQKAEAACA

[15] = target: T3, Tyrosine-protein kinase ZAP-70 (Homo sapiens); conditions: at 1 µM
[16] = target: Serine/threonine-protein kinase B-raf (Homo sapiens) (UniProt P15056); conditions: at 0.1 µM
[17] = target: Serine/threonine-protein kinase B-raf (Homo sapiens) (UniProt P15056); conditions: at 1 µM
[18] = tested on: Serine/threonine-protein kinase B-raf (Homo sapiens), P15056 [V600E]; conditions: at 0.1 µM
[19] = tested on: Serine/threonine-protein kinase B-raf (Homo sapiens), P15056 [V600E]; conditions: at 1 µM
[20] = target: RAF proto-oncogene serine/threonine-protein kinase (Homo sapiens) (UniProt P04049); conditions: at 0.1 µM;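 note: values are mean CRAF kinase inhibition from profiling of the GSK Published Kinase Inhibitor Set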
Chain of RAF proto-oncogene serine/threonine-protein kinase (Homo sapiens) (P04049 whole entry): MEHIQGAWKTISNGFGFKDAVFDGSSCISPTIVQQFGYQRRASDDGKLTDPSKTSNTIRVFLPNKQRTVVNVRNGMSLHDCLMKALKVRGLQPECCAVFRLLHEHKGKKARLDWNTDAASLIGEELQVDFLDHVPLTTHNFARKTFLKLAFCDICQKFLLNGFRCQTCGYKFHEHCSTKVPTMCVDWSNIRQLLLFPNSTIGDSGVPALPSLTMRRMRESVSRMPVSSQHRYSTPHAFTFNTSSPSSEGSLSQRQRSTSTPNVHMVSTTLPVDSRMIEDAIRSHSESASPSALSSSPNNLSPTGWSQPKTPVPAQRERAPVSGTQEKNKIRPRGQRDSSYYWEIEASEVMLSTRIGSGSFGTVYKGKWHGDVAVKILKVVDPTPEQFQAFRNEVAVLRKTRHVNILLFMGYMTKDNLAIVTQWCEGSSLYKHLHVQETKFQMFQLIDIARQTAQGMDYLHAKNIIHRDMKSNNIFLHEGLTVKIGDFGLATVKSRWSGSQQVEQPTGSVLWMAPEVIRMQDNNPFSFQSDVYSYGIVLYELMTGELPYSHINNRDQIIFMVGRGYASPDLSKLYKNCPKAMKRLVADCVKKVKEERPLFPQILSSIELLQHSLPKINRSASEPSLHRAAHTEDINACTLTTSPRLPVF

Chain of Serine/threonine-protein kinase B-raf (Homo sapiens), P15056 [V600E] (P15056 whole entry V600E): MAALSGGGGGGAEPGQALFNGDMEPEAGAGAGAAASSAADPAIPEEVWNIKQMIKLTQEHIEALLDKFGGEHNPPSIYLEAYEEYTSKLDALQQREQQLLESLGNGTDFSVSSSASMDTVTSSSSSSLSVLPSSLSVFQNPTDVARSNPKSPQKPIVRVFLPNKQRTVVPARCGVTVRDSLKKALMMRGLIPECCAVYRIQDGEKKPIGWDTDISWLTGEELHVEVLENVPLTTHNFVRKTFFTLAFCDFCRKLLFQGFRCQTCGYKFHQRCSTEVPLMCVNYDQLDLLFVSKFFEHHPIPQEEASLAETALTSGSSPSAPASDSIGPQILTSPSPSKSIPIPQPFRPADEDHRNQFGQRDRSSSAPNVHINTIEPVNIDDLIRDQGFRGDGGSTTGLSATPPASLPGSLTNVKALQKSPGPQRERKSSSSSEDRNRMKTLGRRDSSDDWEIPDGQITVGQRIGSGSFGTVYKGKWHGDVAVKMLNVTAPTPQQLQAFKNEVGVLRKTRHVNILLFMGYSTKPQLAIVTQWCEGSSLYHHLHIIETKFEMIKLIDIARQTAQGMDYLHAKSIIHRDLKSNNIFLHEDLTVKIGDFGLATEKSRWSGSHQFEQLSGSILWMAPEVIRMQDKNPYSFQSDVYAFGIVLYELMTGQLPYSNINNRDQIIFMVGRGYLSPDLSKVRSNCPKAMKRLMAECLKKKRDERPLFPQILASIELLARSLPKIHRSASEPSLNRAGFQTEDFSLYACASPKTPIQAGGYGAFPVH
Chain of Vascular endothelial growth factor receptor 1 (Homo sapiens) (P17948 whole entry): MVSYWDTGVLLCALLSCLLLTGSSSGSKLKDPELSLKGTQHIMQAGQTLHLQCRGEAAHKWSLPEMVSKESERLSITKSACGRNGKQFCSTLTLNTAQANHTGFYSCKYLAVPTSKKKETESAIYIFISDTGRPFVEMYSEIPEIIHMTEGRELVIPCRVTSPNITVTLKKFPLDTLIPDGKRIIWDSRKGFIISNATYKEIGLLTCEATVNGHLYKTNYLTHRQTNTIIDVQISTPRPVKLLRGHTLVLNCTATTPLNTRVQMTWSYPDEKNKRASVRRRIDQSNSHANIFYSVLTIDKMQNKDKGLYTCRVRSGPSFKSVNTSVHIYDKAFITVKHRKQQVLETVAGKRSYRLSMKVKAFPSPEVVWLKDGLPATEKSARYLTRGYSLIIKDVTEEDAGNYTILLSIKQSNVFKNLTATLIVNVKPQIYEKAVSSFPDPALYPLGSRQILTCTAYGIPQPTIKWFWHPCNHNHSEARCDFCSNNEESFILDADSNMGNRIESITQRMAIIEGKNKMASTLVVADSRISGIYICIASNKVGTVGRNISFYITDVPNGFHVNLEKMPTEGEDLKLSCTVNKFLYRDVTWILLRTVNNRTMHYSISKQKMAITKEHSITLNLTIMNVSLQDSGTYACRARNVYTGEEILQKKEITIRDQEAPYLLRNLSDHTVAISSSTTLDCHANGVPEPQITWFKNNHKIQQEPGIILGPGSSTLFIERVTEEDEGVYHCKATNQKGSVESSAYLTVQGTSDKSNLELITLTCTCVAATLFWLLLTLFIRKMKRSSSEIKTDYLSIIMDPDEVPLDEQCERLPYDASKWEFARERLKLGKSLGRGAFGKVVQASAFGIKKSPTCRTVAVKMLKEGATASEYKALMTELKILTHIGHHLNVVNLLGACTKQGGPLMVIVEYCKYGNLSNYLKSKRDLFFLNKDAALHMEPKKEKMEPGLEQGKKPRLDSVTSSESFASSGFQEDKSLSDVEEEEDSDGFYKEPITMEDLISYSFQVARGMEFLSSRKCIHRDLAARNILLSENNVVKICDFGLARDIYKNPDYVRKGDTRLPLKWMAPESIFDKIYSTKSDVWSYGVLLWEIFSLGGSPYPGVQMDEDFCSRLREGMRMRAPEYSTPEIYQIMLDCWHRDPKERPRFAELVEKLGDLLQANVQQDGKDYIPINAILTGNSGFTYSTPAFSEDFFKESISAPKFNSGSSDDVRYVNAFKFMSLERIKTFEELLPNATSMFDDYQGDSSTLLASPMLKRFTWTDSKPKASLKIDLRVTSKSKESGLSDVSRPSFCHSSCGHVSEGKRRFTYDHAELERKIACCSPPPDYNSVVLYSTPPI
Chain of Tyrosine-protein kinase Fgr (Homo sapiens) (P09769 2-529 limits assumed): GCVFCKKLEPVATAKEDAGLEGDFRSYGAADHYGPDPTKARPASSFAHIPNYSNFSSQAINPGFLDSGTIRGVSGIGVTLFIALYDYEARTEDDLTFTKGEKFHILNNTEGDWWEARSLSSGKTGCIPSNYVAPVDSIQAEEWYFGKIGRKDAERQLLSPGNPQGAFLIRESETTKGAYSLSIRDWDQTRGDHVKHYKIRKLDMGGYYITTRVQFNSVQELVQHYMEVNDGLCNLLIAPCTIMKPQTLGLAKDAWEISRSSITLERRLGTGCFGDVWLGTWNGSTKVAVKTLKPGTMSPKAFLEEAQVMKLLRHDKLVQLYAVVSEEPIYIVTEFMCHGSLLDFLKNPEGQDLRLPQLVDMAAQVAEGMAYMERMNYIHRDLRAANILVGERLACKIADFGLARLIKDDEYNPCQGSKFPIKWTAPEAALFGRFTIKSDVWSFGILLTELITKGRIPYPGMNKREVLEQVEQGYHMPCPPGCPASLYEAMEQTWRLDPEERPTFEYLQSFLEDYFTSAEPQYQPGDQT
Chain of Non-receptor tyrosine-protein kinase TYK2 (Homo sapiens) (P29597 whole entry): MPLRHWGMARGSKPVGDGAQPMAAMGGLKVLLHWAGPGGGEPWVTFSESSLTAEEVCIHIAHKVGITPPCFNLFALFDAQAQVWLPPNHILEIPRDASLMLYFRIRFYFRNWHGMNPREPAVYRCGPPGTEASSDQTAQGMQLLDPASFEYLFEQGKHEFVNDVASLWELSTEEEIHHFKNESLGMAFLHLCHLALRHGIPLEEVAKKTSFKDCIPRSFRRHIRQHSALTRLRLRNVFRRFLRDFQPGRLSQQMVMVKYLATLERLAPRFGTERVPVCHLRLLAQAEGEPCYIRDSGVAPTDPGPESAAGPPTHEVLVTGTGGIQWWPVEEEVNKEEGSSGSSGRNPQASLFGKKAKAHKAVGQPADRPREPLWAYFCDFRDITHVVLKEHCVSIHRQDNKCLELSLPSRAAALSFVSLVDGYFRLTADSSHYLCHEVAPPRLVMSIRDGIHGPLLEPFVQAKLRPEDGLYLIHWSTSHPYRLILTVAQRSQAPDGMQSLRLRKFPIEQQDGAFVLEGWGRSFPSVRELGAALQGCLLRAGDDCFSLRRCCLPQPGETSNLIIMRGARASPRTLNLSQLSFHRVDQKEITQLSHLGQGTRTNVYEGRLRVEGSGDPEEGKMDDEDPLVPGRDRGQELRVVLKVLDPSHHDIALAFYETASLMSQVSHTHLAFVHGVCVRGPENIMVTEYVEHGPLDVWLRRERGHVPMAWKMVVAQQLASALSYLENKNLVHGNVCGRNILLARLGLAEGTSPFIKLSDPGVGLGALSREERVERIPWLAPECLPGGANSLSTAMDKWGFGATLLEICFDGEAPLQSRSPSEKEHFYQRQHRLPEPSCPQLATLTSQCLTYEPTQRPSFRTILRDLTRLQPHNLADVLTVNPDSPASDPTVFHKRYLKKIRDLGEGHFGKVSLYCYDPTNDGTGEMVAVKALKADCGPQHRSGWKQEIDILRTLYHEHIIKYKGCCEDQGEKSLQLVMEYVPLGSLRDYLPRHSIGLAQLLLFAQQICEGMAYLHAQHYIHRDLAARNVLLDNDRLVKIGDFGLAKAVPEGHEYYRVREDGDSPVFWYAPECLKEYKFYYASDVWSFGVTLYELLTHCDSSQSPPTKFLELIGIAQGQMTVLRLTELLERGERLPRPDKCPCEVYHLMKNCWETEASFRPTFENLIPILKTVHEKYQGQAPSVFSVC
Chain of Tyrosine-protein kinase Yes (Homo sapiens) (P07947 2-543 limits assumed): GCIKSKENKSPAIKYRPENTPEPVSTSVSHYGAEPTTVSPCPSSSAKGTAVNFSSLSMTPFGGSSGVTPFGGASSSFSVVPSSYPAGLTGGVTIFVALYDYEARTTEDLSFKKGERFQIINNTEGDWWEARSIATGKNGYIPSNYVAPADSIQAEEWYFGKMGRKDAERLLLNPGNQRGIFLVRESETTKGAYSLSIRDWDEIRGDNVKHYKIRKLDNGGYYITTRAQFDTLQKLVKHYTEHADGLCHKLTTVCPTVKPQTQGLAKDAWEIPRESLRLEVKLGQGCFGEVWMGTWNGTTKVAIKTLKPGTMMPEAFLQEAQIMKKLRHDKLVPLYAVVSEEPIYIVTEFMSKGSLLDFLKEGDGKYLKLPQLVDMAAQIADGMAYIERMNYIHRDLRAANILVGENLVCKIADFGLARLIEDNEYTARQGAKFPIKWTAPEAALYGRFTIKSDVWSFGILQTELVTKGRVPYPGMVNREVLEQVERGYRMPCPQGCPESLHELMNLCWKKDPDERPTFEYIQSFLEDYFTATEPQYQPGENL
Chain of Serine/threonine-protein kinase B-raf (Homo sapiens) (P15056 whole entry): as the sequence (P15056 whole entry V600E) above, with E600V counted along it

SMILES | inhibition [1] [%] | inhibition [2] [%] | inhibition [3] [%] | inhibition [4] [%] | inhibition [5] [%] | inhibition [6] [%] | inhibition [7] [%] | inhibition [8] [%] | inhibition [9] [%] | inhibition [10] [%] | inhibition [11] [%] | inhibition [12] [%] | inhibition [13] [%] | inhibition [14] [%] | inhibition [15] [%] | inhibition [16] [%] | inhibition [17] [%] | inhibition [18] [%] | inhibition [19] [%] | inhibition [20] [%]
Nc1nc(-c2ccc(F)cc2)c(-c2ccc3ncccc3n2)s1 | 3.47 | 6.43 | 14.1 | -0.09 | 6.56 | 3.5 | 3.75 | 1.18 | -1.99 | 3.01 | 2.87 | 6.52 | 37.8 | 1.91 | 1.99 | 6.57 | 7.72 | 6.41 | 7.92 | 0.53
COc1ccc(CNC(=O)c2ccc(-c3cc(-c4nnc(C)o4)ccc3C)cc2)cc1 | 3.73 | 8.93 | 6.92 | -0.52 | -0.47 | 0.57 | -0.2 | -2.79 | 1.88 | 1.4 | 4.48 | -0.74 | 7.13 | 2.69 | 2.94 | 0.94 | -0.29 | 1.06 | 1.01 | 1.48
[O-][S+]1CCN(Cc2ccc(-c3ccc4ncnc(Nc5ccc(OCc6cccc(F)c6)c(Cl)c5)c4c3)o2)CC1 | 0.31 | 3.65 | 6.21 | 0.35 | -0.47 | 4.64 | 5.03 | 1.35 | -4.3 | 3.67 | 18.8 | 6.03 | 21.1 | 0.38 | 3.57 | 6.54 | 8.02 | 5.36 | 5.17 | -0.6
Fc1ccc(-c2nn3ncccc3c2-c2ccnc(Nc3ccc4c(c3)OCCO4)n2)cc1 | 3.32 | 68.2 | 84 | 7.67 | 30.8 | 2.79 | 6.52 | -1.97 | -3.36 | 5.85 | 24.8 | 86.3 | 96.6 | 3.1 | 3.06 | 11.6 | 25.9 | 11.6 | 21.5 | 0.23
NC(=O)c1sc(-n2cnc3ccc(C(F)(F)F)cc32)cc1OCc1ccccc1Br | 2.14 | 3.5 | 1.54 | 1.4 | 4.1 | 1.91 | 1.02 | -2.48 | -3.62 | 3.13 | 2.95 | 2.93 | 6.95 | 2.64 | 2.31 | 6.14 | 7.4 | 5.99 | 6.42 | -1.07
CS(=O)(=O)CCNCc1coc(-c2ccc3ncnc(Nc4ccc(OCc5ccccc5)cc4)c3c2)c1 | 1.09 | 3.94 | 14.9 | 3.16 | 2.3 | 3.27 | 9.61 | -1.74 | 0.61 | 2.35 | 2.91 | 4.14 | 26.2 | 1.16 | 2.06 | 3.09 | 6.31 | 3.49 | 3.25 | 2.12
c1ccc(COc2ccc(Nc3ncnc4ccc(-c5ccco5)cc34)cc2)cc1 | 0.84 | 3.1 | 7.56 | -2.31 | -0.13 | 0.33 | 3.12 | -0.59 | -2.46 | 0.34 | 1.86 | 3.28 | 13.1 | -2.15 | 0.17 | 1.52 | 1.99 | 2.01 | 3.23 | 11.2
CCn1c(-c2nonc2N)nc2c(C#CC(C)(C)O)nc(OC[C@H](N)c3ccccc3)cc21 | 2.04 | 0.69 | 5.54 | 6.07 | 30.4 | 2.64 | 2.43 | -0.59 | -3.88 | 0.23 | 1.88 | 2.49 | 7.77 | 0.59 | -2.5 | 1.18 | 5.43 | 1.68 | 2.41 | -2.29
COc1ccc2c(-c3ccnc(Nc4cccc(OC(F)(F)F)c4)n3)cnn2n1 | 0.68 | 5.29 | 7.16 | 1.57 | 7.39 | 3.4 | 14.3 | 3.59 | -2.09 | 4.51 | 7.73 | 2.47 | 6.34 | 0.87 | 3.62 | 6.94 | 7.89 | 5.16 | 6.12 | 1.54
